Measured values reported in ChEMBL document CHEMBL3988442, “University of Dundee, Small-Polar-MMV Screening Library” (2021).
In all, about 69,000 compounds went through this assay and about 950 (1.4%) showed an effect of 50% or more. This excerpt belongs to a sample that is enriched for strong results.

These compounds were tested on Mycobacterium tuberculosis (assay: Cornell M. t heat shock assay; also: in the data most compounds retested in dose-response had high values).
Type: functional, organism-based
Design: dose or concentration left out as unconfirmed
Cc1cnn(CC2CCCCN2Cc2ncc(C(C)(C)C)o2)c1 (configuration not stated) was tested, and the “Percent Effect” value was -8.099%. For O=C(NC1CCCC1)[C@@H]1CN(Cc2nccs2)C[C@H]2OCC[C@H]21.O=C(O)C(F)(F)F.O=C(O)C(F)(F)F, the “Percent Effect” value was -17.32%. For Cn1cc(CNC2CCCOc3c2ccc2ccccc32)cn1 (configuration not stated), the “Percent Effect” value was 11.28%. For Cn1cccc1CNCC1CCCn2cc(C(C)(C)C)nc21 (configuration not stated), the “Percent Effect” value was 1.286%. In the case of COc1cccc2sc(N3CC(OC(C)=O)C3)nc12, the “Percent Effect” value is reported as 4.303%. In the case of O=C(CC1CC1)N1CCC2(CCCN(CCOc3ccccc3)C2)C1.O=C(O)C(F)(F)F (configuration not stated), the “Percent Effect” value is reported as -8.964%. With CC(C)N(CCNc1nc(C2CCCC2)nc2c1cnn2C)C(C)C the “Percent Effect” value was 102.6%. With Cc1csc(C(Cc2ccsc2)NC(=O)CN(C)Cc2ccccn2)n1.Cl (configuration not stated) the “Percent Effect” value was 82.59%. With Cc1nn(C)cc1S(=O)(=O)NCC(c1ccccc1)N1CCCCCC1.Cl (configuration not stated) the “Percent Effect” value was -15.55%. In the case of Cc1ccc(CN(Cc2ncc[nH]2)C2CC(C)(C)NC(C)(C)C2)o1.O=C(O)CC(O)(CC(=O)O)C(=O)O, the “Percent Effect” value is reported as 28.54%. For CNc1cc(C2CCCNC2)nc(C)n1.Cl.Cl (configuration not stated), the “Percent Effect” value was -17.65%. For COc1ccc(NC(=O)C2OC(c3cccs3)=NN2C(C)=O)cc1OC (configuration not stated), the “Percent Effect” value was 54.99%. In the case of CC(C)C(=O)N1CCN(C(=O)c2cc(C(C)C)on2)[C@H]2CS(=O)(=O)C[C@H]21, the “Percent Effect” value is reported as -10.22%. With CC(C)n1ccnc1CN1CCCN(C(=O)CC2CCCO2)CC1 (configuration not stated) the “Percent Effect” value was -7.243%. In the case of Cl.Cn1nc(C2CCN(C(=O)CN3CCCCC3)CC2)c2cccnc21, the “Percent Effect” value is reported as -23.31%. For COc1ccccc1CC(=O)N1CCCC(n2nc(C)nc2C)C1 (configuration not stated), the “Percent Effect” value was -10.87%. Cc1nc(C)n(CC2CCCN2Cc2nc(N)c3ccccc3n2)n1 (configuration not stated) was tested, and the “Percent Effect” value was 90.98%. With O=C(NC1CCCC1)c1nc2c(o1)CN(C(=O)CO)C2 the “Percent Effect” value was 10.14%. CCN1Cc2cc(F)ccc2N(CC(O)C(F)(F)F)CCC1=O (configuration not stated) was tested, and the “Percent Effect” value was 51.9%. In the case of Cc1noc([C@@H]2CC[C@@H]3[C@@H](CCN3S(=O)(=O)c3ccccc3)O2)n1, the “Percent Effect” value is reported as -26.97%. For CCOC(=O)N1CCC(Nc2cc(CC)nc3c(C)c(C)nn23)CC1, the “Percent Effect” value was -7.891%. With Fc1cnc(N2CCCC3(COCCN(c4nccs4)C3)C2)nc1.O=C(O)C(F)(F)F.O=C(O)C(F)(F)F (configuration not stated) the “Percent Effect” value was 4.049%. In the case of Nc1ncc(-c2ccc(NC(=O)[C@@H]3CCCCN3)cc2)cn1, the “Percent Effect” value is reported as -9.095%. With O=C(O)C(F)(F)F.O=C(c1ccoc1)N1CC[C@@H]2O[C@@H](COCCN3CCCC3)CC[C@@H]21 the “Percent Effect” value was -1.941%. With COc1ccc(C)nc1NC(=O)CCc1c(C)nn(C)c1C the “Percent Effect” value was -18.22%. CCOc1ccc(CN2CCc3nc4ccsc4c(=O)n3CC2)cc1.Cl was tested, and the “Percent Effect” value was 16.23%. Cc1cnn(CC2CN(Cc3nc(-c4ccsc4)no3)CCO2)c1 (configuration not stated) was tested, and the “Percent Effect” value was 77.9%. In the case of Fc1ccccc1CN1CCC(c2noc(-c3ccccn3)n2)CC1, the “Percent Effect” value is reported as 13.63%. In the case of O=C(c1ccc(-c2cccc3c2CCNC3)o1)N1CCCCC1, the “Percent Effect” value is reported as 37.05%. CCCc1cc(NCCn2cccn2)n2ncnc2n1 was tested, and the “Percent Effect” value was 8.061%. With CCOCCCn1c(NC(=O)c2cc(C)no2)nc2ccccc21 the “Percent Effect” value was 4.963%. In the case of Cn1ccnc1-c1nc(NC2CCCC2)ncc1-c1cccc(F)c1, the “Percent Effect” value is reported as 85.28%. With CN1Cc2cnn(CC3CCCC3)c2C(COCC2CC2)C1.O=C(O)C(F)(F)F.O=C(O)C(F)(F)F (configuration not stated) the “Percent Effect” value was -36.29%. For O=C([C@H]1CCCO1)N1CCc2ncnc(NC3CC3)c2CC1, the “Percent Effect” value was 65.17%. With Cc1ccc(C(C)NCCc2nccn2Cc2ccccc2)o1 (configuration not stated) the “Percent Effect” value was -11.63%. In the case of Cc1nc2ccccc2nc1CN1CCCC1Cn1cccn1 (configuration not stated), the “Percent Effect” value is reported as 61.51%. With Cc1noc(C)c1CN(C)Cn1c(=O)oc2ccccc21 the “Percent Effect” value was -12.14%. CC(C)(C)c1n[nH]cc1CNCC1CCN(C2CC2)C1.Cl (configuration not stated) was tested, and the “Percent Effect” value was 85.37%. With CCN1CCc2c(sc3c2C(=O)NC(/C=C/c2ccco2)N3)C1 (configuration not stated) the “Percent Effect” value was -25.76%. In the case of Cc1ccc(N2CCO[C@H]3CN(Cc4ccoc4)C[C@H]32)nn1.O=C(O)C(F)(F)F.O=C(O)C(F)(F)F, the “Percent Effect” value is reported as -23.95%. COCC(=O)N1CCCC1c1ccnc(Nc2cnccn2)n1 (configuration not stated) was tested, and the “Percent Effect” value was -1.39%. COc1cc(-c2ccc(F)c3c2OC(CN)C3)cc(OC)c1OC (configuration not stated) was tested, and the “Percent Effect” value was -5.435%. CCN1CCOCC12CCN(c1cnccn1)CC2.O=C(O)C(F)(F)F was tested, and the “Percent Effect” value was -4.677%. COCc1cccc(S(=O)(=O)Nc2ncc(C)s2)c1 was tested, and the “Percent Effect” value was 15.26%. CC(C)NC(=O)Nc1ccc2c(c1)ncn2CC(=O)NCCN(C)C was tested, and the “Percent Effect” value was -0.1313%. COCc1nn(C(C)C)c2c1CCN(Cc1ccoc1)C2.O=C(O)C(F)(F)F was tested, and the “Percent Effect” value was -50.08%. In the case of CN(C)C(=O)CC1CC2(CCN(CC3CC3)CC2)Oc2ccccc21.O=C(O)C(F)(F)F (configuration not stated), the “Percent Effect” value is reported as 11.01%. In the case of O=C(CCc1ccccc1Cl)NS(=O)(=O)c1ccc2c(c1)OCCO2, the “Percent Effect” value is reported as 62.1%. For O=C(C1CCCO1)N1CCC2(CC1)COCCN(Cc1cccnc1)C2.O=C(O)C(F)(F)F.O=C(O)C(F)(F)F (configuration not stated), the “Percent Effect” value was -5.406%. With CC(=O)N1CCCC1c1csc(Nc2cnccn2)n1 (configuration not stated) the “Percent Effect” value was -5.066%. For CC(C(N)=O)N(C)CCCc1cc(-c2ccc(F)cc2)n(C)n1 (configuration not stated), the “Percent Effect” value was 22.06%. In the case of Cc1cc(Oc2ccc(NC(=O)C3CC3)cc2)cc(C2CCNCC2)n1.Cl, the “Percent Effect” value is reported as 4.147%. For O=C(c1ccco1)N1CCC(n2nc(-c3ccco3)ccc2=O)CC1, the “Percent Effect” value was 18.57%. For Cc1cccc(CN2CCCC2c2cncc(Nc3nncs3)n2)c1 (configuration not stated), the “Percent Effect” value was 96.91%. For CC(c1cc(F)ccc1F)N(C)CCS(=O)(=O)CCC(N)=O (configuration not stated), the “Percent Effect” value was 49.2%. Cc1c(NCc2ccccc2C#N)cccc1S(=O)(=O)NC1CC1 was tested, and the “Percent Effect” value was 92.24%. In the case of CC(C)c1noc(CS(=O)(=O)Cc2nc(C(C)C)no2)n1, the “Percent Effect” value is reported as -44.125%. In the case of Cc1nc(Nc2nnc(C)s2)cc(C2CCCN2C2CCCC2)n1 (configuration not stated), the “Percent Effect” value is reported as -11.05%. CN(Cc1ncc(-c2ccccc2)o1)CC1CCCN1c1cccnn1 (configuration not stated) was tested, and the “Percent Effect” value was 0.462%. For c1ccc(C2CCN(c3cncc(-n4cccn4)n3)CC2)cc1, the “Percent Effect” value was -1.073%. With O=C(NCC1CC1)[C@@H]1C[C@@H]2CCN(Cc3ccoc3)C[C@@H]2O1 the “Percent Effect” value was -11.78%. In the case of O=C(O)C(F)(F)F.O=C(c1ccco1)N1CCOCC2(C1)CN(c1cccnc1)C(=O)CO2 (configuration not stated), the “Percent Effect” value is reported as -36.47%. With O=S(=O)(C1CC1)N1CCc2ncnc(-c3ccsc3)c2CC1 the “Percent Effect” value was -2.171%. For Cl.c1cnc2c(c1)cc([C@@H]1CCCO1)n2CCN1CCCCC1, the “Percent Effect” value was -17.62%. Cl.O=C(C1CCCC1)N1C[C@@H](c2ccsc2)[C@@H]2CN(C3CCCC3)CC[C@@H]21 was tested, and the “Percent Effect” value was 3.962%. Cc1cccc(CN2CC[C@H]3[C@H]2CCN3Cc2cnn(C)c2)n1.O=C(O)C(F)(F)F.O=C(O)C(F)(F)F.O=C(O)C(F)(F)F was tested, and the “Percent Effect” value was -12.06%. For Cc1cnn(CC2CCCN2CCc2nc3ccccc3c(=O)[nH]2)c1 (configuration not stated), the “Percent Effect” value was 98.35%. In the case of CN(C)[C@@H]1CN(C(=O)Cc2ccccc2)[C@@H]2CCCO[C@H]12.O=C(O)C(F)(F)F, the “Percent Effect” value is reported as -12.48%. COc1cccc(CN2C[C@@H]3COC[C@]3(COCc3ccncc3)C2)c1.O=C(O)C(F)(F)F.O=C(O)C(F)(F)F was tested, and the “Percent Effect” value was -3.091%. For CC(C)(CO)NCc1ccc(OCc2ccc3c(c2)OCCO3)cc1.Cl, the “Percent Effect” value was -22.54%. With Cc1cnccc1-c1cnn(CCNC(=O)C(C)(C)C)c1C1CC1.Cl the “Percent Effect” value was -19.45%. CC(C)=CCN1C(=O)[C@H]2CC[C@@H]1CN(c1ncccn1)C2 was tested, and the “Percent Effect” value was -39.45%. With Cc1ccc(OCc2occc2C(=O)N2C[C@@H]3[C@@H](CN(C)C)[C@@H]3C2)cc1 the “Percent Effect” value was -7.572%. With Cc1cnn(CCNCc2csc(-c3ccc(C)o3)n2)c1 the “Percent Effect” value was 64.15%. For CN1Cc2cc(F)ccc2N(CC(C)(C)O)CCC1=O, the “Percent Effect” value was 56.09%. NC(=O)c1ccc(CN2C(=O)C3(CCNCC3)Nc3ccccc32)cc1 was tested, and the “Percent Effect” value was 0.2477%. For Cc1ccc(CNCC(C)Oc2ccccn2)cc1.Cl (configuration not stated), the “Percent Effect” value was -12.77%. With COCCO[C@@H]1CCN(C(=O)c2ccc(C)o2)[C@@H]1Cc1cccnc1.O=C(O)C(F)(F)F the “Percent Effect” value was 104.5%. For Cc1cnn(CC2CN(Cc3nc(N)c4ccccc4n3)CCO2)c1 (configuration not stated), the “Percent Effect” value was 8.088%. In the case of CNc1cncc(C2CCCN2Cc2ccccn2)n1 (configuration not stated), the “Percent Effect” value is reported as -4.503%. With Cc1cc2c(=O)n3c(nc2s1)CCN(Cc1cnc(C)n1C)CC3.Cl the “Percent Effect” value was 0.614%. In the case of c1ccc(-c2cnc(CN3CCCC3Cn3cccn3)o2)cc1 (configuration not stated), the “Percent Effect” value is reported as 7.104%. With O=C(CNc1cccc(S(=O)(=O)C(F)F)c1)NCc1ccco1 the “Percent Effect” value was 18.67%. For CCc1nc(C)cc(N2CCN(C(=O)[C@@H]3C[C@@H]4C=C[C@H]3C4)CC2)n1, the “Percent Effect” value was -1.962%. For O=C(O)C(F)(F)F.O=C(O)C(F)(F)F.O=C(O)CN1CCC(F)(F)C2(CCN(c3ccccn3)C2)C1 (configuration not stated), the “Percent Effect” value was -7.749%. With CO[C@@H]1CC[C@H]2[C@H]1OCCN2Cc1ccc(F)cc1.O=C(O)C(F)(F)F the “Percent Effect” value was -14.29%. Cc1ccc2c(n1)N(CC1CC1)CCN(C(=O)c1ccncc1F)C2.O=C(O)C(F)(F)F.O=C(O)C(F)(F)F was tested, and the “Percent Effect” value was -13.11%. In the case of O=C(O)C(F)(F)F.O=C(O)C(F)(F)F.O=C([C@H]1C[C@H]2OCC[C@H]2N(Cc2cccnc2)C1)N1CCCO1, the “Percent Effect” value is reported as -0.4009%. CNc1ncc2c(n1)CN(Cc1ccc(Cl)cc1)C2=O was tested, and the “Percent Effect” value was -7.307%. CN(C)[C@@H]1CCN(C(=O)c2ccsc2)[C@H]1Cc1cccnc1.O=C(O)C(F)(F)F.O=C(O)C(F)(F)F was tested, and the “Percent Effect” value was -16.81%. In the case of Cc1cc2n(n1)CC(CNC1CCN(Cc3ccncc3)CC1)CN2 (configuration not stated), the “Percent Effect” value is reported as -16.93%. For O=C(CN1C(=O)CCNC1=O)N1CCC(c2ccc(F)cc2)C1 (configuration not stated), the “Percent Effect” value was 18.83%.
